Source: PubChem BioAssay
Inconclusive results are not listed. The source made the active and inactive calls. Unless noted, no cut-off is given here; in the data, nearly all actives have AC50 up to about 26 µM.

Tests used:
[1] = growth inhibition of DIPG glioma cells, dose response, cell-based, SU-DIPG-XVII, MIPE5.0, CellTiter-Glo, qHTS (AID 1347060); conditions: SU-DIPG-XVII viability, CellTiter-Glo ATP luminescence;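 for AC50: cells exposed to compound for 48 hours before viability readout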
[2] = growth inhibition of DIPG glioma cells, dose response, cell-based, SU-DIPG-XIII, MIPE4.0, CellTiter-Glo, qHTS (AID 1347061; cut-off not given, nearly all actives have AC50 up to about 37 µM;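 note: cells exposed to compound for 48 hours before readout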); conditions: SU-DIPG-XIII viability, CellTiter-Glo ATP luminescence
[3] = growth inhibition of DIPG glioma cells, dose response, cell-based, JHH-DIPG-1, MIPE4.0, CellTiter-Glo, qHTS (AID 1347062; cut-off not given, nearly all actives have AC50 up to about 27 µM;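 for AC50: cells exposed to compound for two days before readout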); conditions: JHH-DIPG-1 viability, CellTiter-Glo ATP luminescence
[4] = growth inhibition of DIPG glioma cells, dose response, cell-based, SU-DIPG-IV, MIPE4.0, CellTiter-Glo, qHTS (AID 1347063; cut-off not given, nearly all actives have AC50 up to about 30 µM;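 note: compound exposure lasted 48 hours before the viability readout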); conditions: SU-DIPG-IV viability, CellTiter-Glo ATP luminescence
[5] = growth inhibition of DIPG glioma cells, dose response, cell-based, SU-DIPG-XIII, MIPE5.0, CellTiter-Glo, qHTS (AID 1347064; cut-off not given, nearly all actives have AC50 up to about 23 µM;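 for AC50: cells exposed to compound for 48 hours before the viability read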); conditions: SU-DIPG-XIII viability, CellTiter-Glo ATP luminescence
[6] = viability loss in pontine glioma line – cell-based, SU-DIPG-XXV, MIPE5.0, CellTiter-Glo, qHTS, dose response (AID 1347065); conditions: CellTiter-Glo ATP luminescence;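 note: cells exposed to compound for 48 hours before ATP readout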
[7] = JHH-DIPG-1 glioma cell viability, MIPE5.0 library, CellTiter-Glo luminescence, qHTS (AID 1347067); conditions: JHH-DIPG-1 glioma viability, CellTiter-Glo ATP luminescence;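 note: cells exposed to compound for 48 hours before readout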
[8] = SU-DIPG-XXV glioma cell viability, MIPE5.0 library, qHTS (AID 1347068; cut-off not given, nearly all actives have IC50 up to about 30 µM;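 for IC50: cells exposed to compound for 48 hours before viability readout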)
[9] = SU-DIPG-VI glioma cell viability, MIPE4.0 library, CellTiter-Glo luminescence, qHTS (AID 1347066; cut-off not given, nearly all actives have AC50 up to about 30 µM;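 note: cells exposed to compound for 48 hours before readout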); conditions: CellTiter-Glo ATP luminescence
[10] = sensitizers of A549 cells to miR-34 induction, primary screen, imaging, A549 dox-inducible miR-34, nuclei and caspase counts (AID 1347080;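 active = compounds whose cell count with miR-34 switched on is under 0.7 times the count with it off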); conditions: A549 miR-34 inducible, Hoechst nuclei count, 48 h
[11] = modifiers of HSF1 nuclear foci, imaging, Selleck Cancer Library (AID 1347162; in the data active = plate-normalised HSF1 focus index below about 0.46); conditions: human cells, at 10 µM; SSMD: measured here: HSF1 foci SSMD mean; cell count: measured here: cell number; plate-normalised HSF1 focus index: stronger effect = lower value
[12] = survival rescue of mitochondrial mutant cells in low glucose, primary screen, MELAS cybrids, Rieske KO mouse fibroblasts, CellTiter-Glo (AID 1508586;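 active = mean z-score across replicates of 1.96 or higher in either the MELAS or the Rieske mutant cell line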;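 note: z relative to plate mean and SD of compound and empty wells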)
[13] = stronger effect = lower value, cell number ratio, induced over uninduced
[14] = measured here: relative caspase fold change +Dox/-Dox
[15] = measured here: total cells with miR-34 induction, stronger effect = lower value
[16] = measured here: total cells without miR-34 induction
[17] = MELAS cybrid survival, CellTiter-Glo 48 h, stronger effect = higher value
[18] = Rieske KO mouse fibroblast survival, CellTiter-Glo 72 h

Cc1cc(Nc2ncc3c(n2)N(C)C(=O)N(c2cc(NC(=O)c4cccc(C(F)(F)F)c4)ccc2C)C3)n(C)n1
AC50 [1]: 0.118 µM (active)
AC50 [2]: 1.48 µM (active)
AC50 [3]: 0.418 µM (active)
AC50 [4]: 0.209 µM (active)
AC50 [5]: 0.105 µM (active)
AC50 [6]: 0.059 µM (active)
AC50 [7]: 0.263 µM (active)
IC50 [8]: 0.209 µM (active)

CCCNC(=O)[C@H]1O[C@@H]1C(=O)N[C@H](C(=O)N1CCC[C@H]1C(=O)OC)C(C)CC (some centres not stated)
AC50 [1]: 16.6 µM (active)
AC50 [2]: 16.6 µM (active)
AC50 [3]: 16.6 µM (active)
AC50 [4]: 16.6 µM (active)
AC50 [5]: 11.8 µM (active)
AC50 [6]: 13.2 µM (active)
AC50 [9]: 10.5 µM (active)
AC50 [7]: 11.8 µM (active)
fold change [10, 13]: 0.991 (inactive)
fold change [10, 14]: 1.21
cell count [10, 15]: 4190
cell count [10, 16]: 4230

CN(C)CCN(C)C(=O)c1ccc(NC(=O)Nc2ccc(-c3nc(N4CCOCC4)c4ccn(CC(F)(F)F)c4n3)cc2)cc1
AC50 [1]: 0.235 µM (active)
AC50 [2]: 0.743 µM (active)
AC50 [3]: 0.469 µM (active)
AC50 [4]: 0.0332 µM (active)
AC50 [5]: 0.742 µM (active)
AC50 [6]: 0.332 µM (active)
AC50 [9]: 0.662 µM (active)
AC50 [7]: 1.48 µM (active)
SSMD [11]: 1.02
cell count [11]: 7060
plate-normalised HSF1 focus index [11]: 1.06 (inactive)

COC(=O)N1CCN(Cc2cccc(NC(=O)Nc3ccc(C)nc3)c2F)CC1
outcome [1]: inactive
outcome [2]: inactive
outcome [3]: inactive
outcome [4]: inactive
outcome [5]: inactive
outcome [6]: inactive
outcome [9]: inactive
outcome [7]: inactive
fold change [10, 13]: 0.947 (inactive)
fold change [10, 14]: 1.41
cell count [10, 15]: 9170
cell count [10, 16]: 9680
z-score [12, 17]: -0.446 (inactive)
z-score [12, 18]: 0.371

COc1ccc(-n2nc(C(N)=O)c3c2C(=O)N(c2ccc(N4CCCCC4=O)cc2)CC3)cc1
outcome [1]: inactive
outcome [2]: inactive
outcome [3]: inactive
outcome [4]: inactive
outcome [5]: inactive
outcome [6]: inactive
outcome [9]: inactive
outcome [7]: inactive
fold change [10, 13]: 0.908 (inactive)
fold change [10, 14]: 0.921
cell count [10, 15]: 8080
cell count [10, 16]: 8900
z-score [12, 17]: -0.515 (inactive)
z-score [12, 18]: -0.309

Nc1ncnc2ccccc12
outcome [1]: inactive
outcome [2]: inactive
outcome [3]: inactive
outcome [4]: inactive
outcome [5]: inactive
outcome [6]: inactive
outcome [7]: inactive
outcome [8]: inactive
